{"source": "PubChem BioAssay AID743398", "about": "(Broad Institute, 2014)", "note": "In all, about 300,000 compounds went through this assay and about 3,600 (1.2%) were called active. No stated cut-off is given here; in the data, active means activation above about 30% (passing the limit was not always enough); inconclusive means no clear call, values can overlap the other calls. Many of the other results were omitted from the sample, so actives are more common in it than they were.", "data": [{"test": "Wnt/beta-catenin pathway activators, primary screen, cell-based, plate reader, single point (AID 743398);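 further: 0% = neutral control wells and 100% = positive control wells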", "settings": "Wnt/beta-catenin reporter cell assay, activator, at 9.35 µM, hits give high values", "values": [{"smiles": "CC(Cc1ccccc1)NC=O", "note": "(stereo not given)", "activation": "-1.03% (inactive)"}, {"smiles": "CC(=O)NC(=O)NC(C)Cc1ccccc1", "note": "(stereo not given)", "activation": "-4.37% (inactive)"}, {"smiles": "CC(Cc1ccccc1)NCCC(c1ccccc1)c1ccccc1", "note": "(stereo not given)", "activation": "42% (active)"}, {"smiles": "COc1cc(OC)cc(C(=O)NCCN2CCC3(CC2)C(=O)NCN3c2ccccc2)c1", "activation": "3.07% (inactive)"}, {"smiles": "Brc1ccc2c(c1)CNCc1cnnn1-2", "activation": "-2.63% (inactive)"}]}]}
